# phage Ecoli inh: E. coli growth loss with phage present | growth absorbance | inhibition, % at 11.9 µM | 360,000 tested, 0.26% active; in the data active = inhibition above about 11%
# AddAB inh: less growth of phage-infected E. coli with AddAB; E. coli expressing H. pylori AddAB, absorbance growth; inhibition, % at 11.9 µM; 330,000 tested, 0.29% active; in the data active = inhibition above about 12%;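 also: 0% = vehicle wells of infected cells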
# Tat export inh: E. coli Tat transport inhibition. E. coli MC4100 TorA-mCherry Tat export, fluorescence. inhibition, % at 10 µM. 340,000 tested, 0.036% active. AID 488895;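 active = mean replicate inhibition at least 50% and at least half of replicates individually reaching 50%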;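 also: exported cargo escapes ClpAP degradation while cytoplasmic cargo is degraded and loses fluorescence; 0% = median of neutral control wells and 100% = median of NaSCN control wells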
# E coli growth-1: reduces bacterial viability in AddAB counter-screen | E. coli V3065 growth, OD600 absorbance, 18 h | inhibition, % at 11.9 µM | 330,000 tested, 0.27% active | AID 449728;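 active = inhibition above the campaign's mean inhibition across all tested compounds plus 3 SD, cut at about 9.9% in these data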;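 also: uninfected addAB+ strain grown without phage in ampicillin broth; 0% = DMSO wells and 100% = ciprofloxacin 0.95 µg/ml wells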
# E coli growth-2: blocks Escherichia coli growth. OD600, 23 h; stronger effect = lower value. OD600 absorbance (test concentration not listed). 330,000 tested, 0.21% active. AID 1053175;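 active = OD600 absorbance below the run mean of sample wells minus 3.6 SD, in any replicate, cut at about 0.56 in these data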
# * marks the source's active call; other numbers are inactive results; . = no result given. Hits are enriched below; roughly 0.5% of the tested compounds scored in any of these assays.
SMILES,phage Ecoli inh,AddAB inh,Tat export inh,E coli growth-1,E coli growth-2
C[n+]1ccc(/C=C/c2ccccc2O)c2ccccc21,0.9,0.9,-0.9,0.2,0.657
N/C(=N\N=Cc1ccc(F)cc1)NN=Cc1ccc(F)cc1,.,.,.,.,0.417*
CN(C)C1C(=O)C(C(N)=O)=C(O)[C@@]2(O)C(=O)C3=C(O)c4c(O)ccc(Cl)c4C(O)C3CC12 (some centres not stated),.,.,.,.,0.063*
Oc1c(Br)cc(Br)cc1/C=N/NC(=S)N[C@H]1CC2C=CC1C2 (some centres not stated),9.1,11.7,-8.8,10.1*,.
Cc1c(C)c2cccnc2c2ncccc12,.,47.2*,0.5,47.2*,0.253*
Clc1cc2cccnc2c2ncccc12,-0.6,-3.6,-6.3,-4.7,0.527*
O=Nc1c(O)c2ccccc2c2ccccc12,11.0*,10.4,-8.8,5.8,0.525
Nn1c(SCc2cccc(F)c2)nnc1-c1ccncc1,0.9,0.8,-4.7,1.2,0.629
C=CCSC(=S)NC1CCS(=O)(=O)C1 (configuration not stated),2.7,3.7,-21.5,-1.9,0.502*
O=C(Nc1oc2ccccc2c(=O)c1-c1ccccc1)c1ccco1,-2.5,.,.,.,.
Cc1ccc(C2C3C(=O)N(C)C(=O)C3[C@]3(C)C(=O)N(Cc4ccccn4)CC(=O)N23)o1 (some centres not stated),.,.,.,.,0.694
COc1ccc(NC(=O)Nc2cccc3ccccc23)c(OC)c1,0.7,1.3,-16.9,0.3,0.709
Cc1cccc(N2C(=O)Cc3ccccc3C2=O)c1,0.2,0.2,-5.7,-0.4,0.533*
O=[N+]([O-])c1ccc(Cl)c2cccnc12,1.8,2.3,-2.5,0.4,0.634
COc1cc(/C=C/C(=O)/C=C(O)/C=C/c2ccc(O)c(OC)c2)ccc1O,9.0,10.5,-4.9,10.3*,.
CCN1C(=Cc2ccc3ccccc3[n+]2CC)C=Cc2ccccc21,.,.,.,.,0.493*
Fc1cccc(CCN2C(=S)NCC2Cc2ccccc2)c1 (configuration not stated),.,.,.,.,0.694
COc1ccc(S(=O)(=O)NN=Cc2ccc([N+](=O)[O-])o2)c(OC)c1,.,.,.,.,0.509*
O=C(O)C1=CC(c2csc3ccccc23)CC(OCc2ccc(CO)cc2)O1 (configuration not stated),.,.,.,.,0.692
CCCC(CN1CCCC1CN1C(N)=NCC1Cc1ccccc1)N1CC(C(C)CC)N(CCc2ccc(Cl)c(Cl)c2)C1=N (configuration not stated),.,.,.,.,0.338*
O=C1C=C(c2ccc(C(=O)O)cc2)CC(c2ccc(Cl)cc2)C1 (configuration not stated),.,.,.,.,0.674
CCCCCCCNC(=O)C1(CC2CC(c3cccc(Br)c3)=NO2)CCNCC1 (configuration not stated),4.2,0.0,17.3,2.1,0.0475*
CC(C)(C)OC(=O)CNC(=O)c1[nH]cnc1C(=O)NC(Cc1ccccc1)C(=O)OC(C)(C)C (configuration not stated),.,.,.,.,0.681
Cc1cc(C(C#N)c2ccc(Cl)cc2)c(Cl)cc1NC(=O)c1cc(I)cc(I)c1O (configuration not stated),4.9,8.4,-8.9,11.0*,.
O=c1[nH]cc(O)c(=O)[nH]1,2.8,3.7,8.8,-0.7,0.746
SMILES,phage Ecoli inh,AddAB inh,Tat export inh,E coli growth-1,E coli growth-2
CC(NC(=O)C(C#N)=Cc1ccc(O)c(O)c1)c1ccccc1 (configuration not stated),.,.,.,.,0.7
O=C(NC1CC1)C1=CC(c2ccc(C(F)(F)F)cc2)CC(OCCCCO)O1 (configuration not stated),.,.,.,.,0.721
CCOC(=O)CCCCCC(=O)Nc1ccc2c(c1)CC(=O)N(C(C)CO)CC(C)C(CN(C)C(=O)Nc1ccc3c(c1)OCO3)O2 (configuration not stated),.,.,.,.,0.646
O=C1OCC(CO)(CO)N=C1NNc1ccc(Cl)c(Cl)c1,7.0,0.7,1.2,-0.8,0.176*
COc1ccc(OC2C=CC(c3ccccc3)OC2CON=CCC2C=CC(OC(C)=O)C(COC(C)=O)O2)cc1 (configuration not stated),.,.,.,.,0.713
CCC(=O)NC(=S)NNC(=O)c1ccc(OC)cc1,-5.8,-1.4,12.4,0.7,0.458*
Cc1cc2nc3c(=O)[nH]c(=S)[nH]c3nc2cc1NC(=O)C(F)(F)F,9.4,6.7,-11.4,10.3*,0.656
COc1ccc(NC(=O)c2ccc(Br)o2)cc1,4.5,4.6,-17.7,2.3,0.661
CCOc1cccc(/C=N/Nc2ccc(S(=O)(=O)N(CC)CC)cn2)c1O,13.3*,11.6,-5.2,11.6*,.
O=C(Nc1ccccc1)Nc1ccc(Cl)c([N+](=O)[O-])c1,3.2,7.2,-3.5,6.2,0.483*
O=C(Nc1ccccc1)Nc1cccc(Cl)c1,9.7,5.0,-4.3,4.6,0.503*
C=CCNc1ncnc2c1[nH]c1ccccc12,6.5,2.4,-9.9,3.1,0.5*
O=C(CN(Cc1ccc(F)cc1)C(=O)CNS(=O)(=O)c1ccc(F)cc1)NCC1CCCO1 (configuration not stated),-0.5,0.6,-0.6,0.5,0.677
O=c1ccc2ccccc2c2ccccc12,-0.3,.,.,.,.
O=[N+]([O-])c1cc(C(F)(F)F)ccc1NCCNC(=S)Nc1ccc(Cl)cc1,7.3,8.8,11.7,10.2*,0.613
COc1ccc(OCC(O)CNC(=O)c2ccc(Br)cc2)cc1 (configuration not stated),3.3,0.0,1.2,1.8,0.726
CCCn1c(NC(=O)c2cccc(C)c2C)nc2ccccc21,.,-2.3,7.6,-3.6,0.665
O=C(C(=CO)N=Nc1ccccc1)c1ccc(Cl)cc1,.,.,.,.,0.73
O=C(O)c1ccccc1SSc1ccccc1C(=O)O,1.5,9.9,6.6,13.5*,0.676
Cc1cccc(-c2oc3ccc(-c4ccc5c(c4)OCO5)cc3c2C=Cc2ccc(N)cc2)c1,.,.,.,.,0.69
O=C(C1=CC(c2coc3ccccc3c2=O)CC(OCCCCO)O1)N1CCN(Cc2ccccc2)CC1 (configuration not stated),.,.,.,.,0.649
CCOC(=O)C1C2COc3ccc(Br)cc3C2N2C(=O)N(c3ccc(C)cc3)C(=O)[C@]12C (some centres not stated),.,.,.,.,0.654
CN1/C(=C/c2cc[n+](C)c3ccccc23)C=Cc2ccccc21,.,.,-161.2,.,0.345*
COc1ccc(OC)c(NC(=O)Nc2cccc3ccccc23)c1,2.3,9.8,-3.7,16.1*,0.705
Cn1c(=O)c2c(nc(C=Cc3cccc(Cl)c3)n2C)n(C)c1=O,.,.,.,.,0.67
CN(C)c1ccc(/C=C/c2ccc3c4ccccc4ccc3[n+]2-c2ccccc2)cc1,17*,.,-335,.,0.24*

# Screening data from PubChem BioAssay.
